Test results reported in PubChem BioAssay AID1259343 (VanderVen Lab, College of Veterinary Medicine, Cornell …, 2017).
Screen size: about 6,200 compounds; about 2,900 (47%) were called active. The set was probably picked from earlier hits. The list shows a part of the results. Unmarked numbers belong to inactive results. Cut-off read from the data, not from the text of the source: active = inhibition above about 50%; inactive = the rest.

Test: Mycobacterium tuberculosis growth inhibition, primary screen (AID 1259343)
Settings: inhibition: at 10 µM, active compounds read high; outcome: 10 uM

SMILES | inhibition
CC(NS(=O)(=O)c1ccccc1C#N)c1ccc(-n2ccnc2)cc1 (configuration not stated) | -48.9%
CNC(=S)Nc1ccc(Nc2ccccc2OC)cc1 | 72.1% (active)
O=C(Nc1ccc(-c2ccccc2)cc1)N[C@@H](Cc1ccccc1)C(=O)N1CCC(C(=O)N2CCCCC2)CC1 | 76.3% (active)
O=C(O)c1cn(Cc2ccccc2)nc1OCc1ccccc1 | 72.7% (active)
N#CSc1ccc(N)c(Cl)c1 | 94.6% (active)
Cn1ccc(CC(=O)N2CCCC(C(=O)Nc3ccc(-c4ccco4)cc3)C2)c1 (configuration not stated) | 84.1% (active)
Cc1ccc(C(C)C)cc1S(=O)(=O)NCc1ccco1 | -19.8%
Brc1ccc2nc(CSc3nc4ccccc4s3)cn2c1 | inactive
CC(C)N(CC(=O)N(CCc1c[nH]c2ccccc12)Cc1ccc(C(C)(C)C)cc1)CC(O)COCc1ccco1 (configuration not stated) | 53.8% (active)
Cc1cc(NC(=O)Cn2cnc3c(nnn3-c3cccc(F)c3)c2=O)no1 | 87.4% (active)
CCc1cc(=O)[nH]c(-n2nc(C)cc2NC(=O)c2ccc(-c3ccccc3)cc2)n1 | 103% (active)
CCOC(=O)c1c(CC(C)C)csc1NC=C(C#N)C#N | 100% (active)
CCCCNC(=S)N(C)N=Cc1ccc(C)s1 | -20.6%
CCc1ccc(C(CNC(=O)Cc2ccc(C(F)(F)F)cc2)N(C)C)cc1 (configuration not stated) | 19.9%
Cc1ccc(C(=O)N2CCC(c3ccc(F)cc3)CC2)s1 | 33.5%
O=C(Nc1cccc(-c2noc(C3CC3)n2)c1)C1CCOCC1 | 11.2%
OC(C#Cc1ccccc1)C#CC(O)(c1ccccc1)c1ccccc1 (configuration not stated) | -2.57%
FC(F)(F)c1cc(-c2ccco2)nc(NCC2CCCO2)n1 (configuration not stated) | 28.3%
N#CCc1cc(-c2ccc(Cl)cc2)on1 | 72.6% (active)
CC(C)=CCc1c(O)cc2occ(-c3ccc4c(c3)OCO4)c(=O)c2c1O | 68.8% (active)
CC1CC(=O)NN1CC(=O)N1c2ccccc2OCC1c1ccccc1 (configuration not stated) | 26.4%
Cc1cccc(CN2CCC(C(=O)Nc3cccc(-c4cccc(F)c4)c3)CC2)n1 | 76.4% (active)
Fc1ccc(C2C=C(c3ccccc3)Nc3nc(C(F)(F)F)nn32)cc1F (configuration not stated) | 3.02%
CC(O)CNCCCCOc1ccc(OCc2ccccc2)cc1 (configuration not stated) | 96.8% (active)
CCOc1ccc(N2C(=O)C3N=NN(Cc4cc(C)ccc4C)C3C2=O)cc1 (configuration not stated) | 61.5% (active)
CN(C)C(=O)CSCC(=O)O | -0.78%

SMILES | inhibition
Cc1ccc(OCc2cc(C(=O)NCc3nc4ccccc4s3)no2)cc1C | 92.1% (active)
N#Cc1ccc(NC(=O)Nc2ccccc2Br)c2n[nH]nc12 | 64.4% (active)
Fc1ccc(CSc2ncnc3c2nnn3Cc2ccccc2F)cc1 | -32.2%
c1cnc2c(c1)ccc1cccnc12 | 95.2% (active)
CCCSc1nnc(SCC(=O)Nc2nc(C)cs2)s1 | 90.9% (active)
CC(C)CN1C(=O)C(=Cc2c(N3CCN(CCO)CC3)nc3ccccn3c2=O)SC1=S | 7.51%
O=C(c1cc(COc2cccc(C(F)(F)F)c2)on1)N1CCCC(CCCO)C1 (configuration not stated) | 47.5%
O=C(NCCc1ccccc1)c1ccc(OC2CCN(C(=O)C3CC34CCC4)CC2)cc1 (configuration not stated) | 19.3%
Cc1cc(=O)[nH]c(-n2nc(C)cc2NC(=O)C(C)Oc2ccccc2)n1 (configuration not stated) | 99.8% (active)
Cc1ccc(-c2c(C)nn3c(NCCc4ccccc4)cc(C)nc23)cc1 | -2.64%
COc1ccc(-c2nnc(C(C)Nc3cccc4c3CCCC4)o2)cc1 (configuration not stated) | 67.9% (active)
O=C(Nc1ccc(F)cc1F)N1CCC(Cc2ccc(C(F)(F)F)cc2)CC1 | 62.3% (active)
COCCNc1cc(C)nc2c(-c3ccc(Cl)cc3)cnn12 | 98.7% (active)
COc1cccc(-c2cnnc(N3CCC(c4ccccc4F)C3)n2)c1 (configuration not stated) | 41.2%
COCc1cccc(C(=O)Nc2ccc(C(C)(C)C)cc2)c1 | 60.8% (active)
COc1ccc(CN(C(=O)Nc2cccc(Cl)c2)C2CC2)cc1 | -5.25%
c1ccc(CSc2nn3cc(-c4ccccc4)nc3s2)cc1 | 16.3%
COc1cc(OC)nc(Nc2nc(C(N)Cc3ccc(F)cc3)cs2)n1 (configuration not stated) | 71.1% (active)
CN(Cc1ccc(OC(F)F)cc1)S(=O)(=O)c1cccc(C#N)c1 | 28%
COc1ccc(Oc2cnn(-c3ccc(Cl)cc3)c(=O)c2Nc2ccc(C(=O)O)cc2)cc1 | 28%
CN(Cc1ccsc1)C(=O)Nc1ccc(C(F)(F)F)cc1 | 44.2%
O=C1N(Cc2ccccc2)C(c2ccc(C(F)(F)F)cc2)C1(F)F (configuration not stated) | 79.7% (active)
CCSc1nc2c(c(C3CC=CCC3)c1C#N)CCC2 (configuration not stated) | 45.2%
Cc1nc2ccccn2c1C(=O)OCc1cc(-c2ccco2)on1 | 33.3%
O=C(CSc1ncnc2c1cnn2-c1ccc(F)cc1)Nc1ccon1 | 68.2% (active)
Cc1cc(NC(=O)c2ccccc2C)n(-c2nc(C)c(C)c(=O)[nH]2)n1 | -21.7%

SMILES | inhibition
Cc1cc(I)ccc1N | 83.3% (active)
CN(Cc1ccc2ccccc2c1)C(=O)COc1ccccc1F | 38.5%
CCOC(=O)C(=O)N1CCC(CCc2ccccc2)CC1 | 90.7% (active)
Cc1nc2c(OCc3cc(Cl)cc(Cl)c3)cccn2c1N(C)Cc1cccs1 | 82.7% (active)
OC1(C2(O)CC(c3ccccc3)NO2)CCCCC1 (configuration not stated) | 27.1%
CCCCc1ccc(Nc2nnc(SCC(=O)NC3CCCC3)s2)cc1 | 86% (active)
CCC1CCc2nc(NC(=O)Cc3c(C)noc3C)sc2C1 (configuration not stated) | 36.4%
O=C(CSc1ncnc2c1nnn2Cc1ccccc1)OCc1ccccc1 | -35.2%
CC(C(=O)Nc1ccccc1Cl)N1CCCC1c1ccsc1 (configuration not stated) | 3.58%
Cc1nc(-c2cccs2)cc([C@H]2CN3CC[C@H]2C[C@@H]3CNC(=O)Nc2cccc(C(F)(F)F)c2)n1 | 53.2% (active)
O=C(Nc1cccc(O)c1)c1nn2c(C(F)(F)F)cc(-c3ccccc3)nc2c1Cl | -37.9%
COC(=O)NNC(=S)NC(=O)C12CC3CC(CC(C3)C1)C2 | 97.8% (active)
O=C(CSc1nc2ccccc2s1)NCCN1C(=O)SC(=Cc2ccc3c(c2)OCO3)C1=O | 4.39%
OC(CCc1ccccc1)C1CCN(Cc2nc(Cc3ccccc3F)no2)CC1 (configuration not stated) | 43.5%
OC(CN1CCc2ccccc2C1)Cn1c2c(c3ccccc31)CCCC2 (configuration not stated) | 66.7% (active)
O=c1ccc(-c2ccco2)nn1Cc1cccc2ccccc12 | 37%
CCOC(=O)c1sc(N)c(C(=O)OC)c1C | -1.92%
O=C(O)c1cnc(Nc2ccc(F)c(F)c2)c(Cl)c1 | 30.5%
CC(=O)N1CCc2cc(-c3nc(COc4ccccc4)sc3C)ccc21 | 37.8%
Cc1cc(NC(=O)COc2ccc(C3=CCN(C(N)=O)CC3)cc2)ccc1Br | -21.6%
Brc1cc2c(cc1Cn1nnc(-c3cccs3)n1)OCO2 | -19.9%
c1csc(-c2nnc(SCc3ccc4c(c3)OCO4)n2C2CC2)c1 | -34.7%
Cc1ccc(OCC(O)Cn2c(C)cc(=O)n3ncnc23)cc1 (configuration not stated) | -1.37%
FC(F)(F)c1cc(-c2ccco2)nc2c1cnn2Cc1cccnc1 | 37%
O=C(Nn1cnc2ccccc21)c1ccccc1SC1CCS(=O)(=O)C1 (configuration not stated) | -8.68%
Cc1ccccc1C1c2[nH]c3ccccc3c2CCN1C(=O)c1cccc(C#CC(C)(C)O)c1 (configuration not stated) | -3.93%

SMILES | inhibition
Cc1cc(C(=O)N2CCC(C(=O)Nc3ccc(Oc4ccccc4F)cc3)CC2)c(C)o1 | inactive
CCc1ccc(N2C(=O)C3N=NN(Cc4nc(-c5cccc(Cl)c5)oc4C)C3C2=O)cc1 (configuration not stated) | 83.4% (active)
CCOC(=O)C1CCCN(C(=O)c2cc(-c3cccc(OC)c3)nc3cc(-c4ccccc4)nn23)C1 (configuration not stated) | 1.82%
Cc1cc(C(=O)Nc2ccn(-c3ccccc3)n2)c(C)o1 | 59.6% (active)
COc1ccc(Cl)cc1C(=O)Nc1cc(-c2cccs2)nn1-c1nc(C(C)C)cc(=O)[nH]1 | 101% (active)
CCOC(=O)C(C)Sc1ncnc2c1nnn2Cc1ccc(F)cc1 (configuration not stated) | 64.3% (active)
O=S(=O)(NCCc1cccc(Cl)c1)N1CCCCCC1 | 21.7%
CS(=O)(=O)CCC(=O)Nc1cccc(-n2cccc2)c1 | 81.7% (active)
CC(C)n1c(=O)[nH]c2ccccc21 | 19.6%
O=C(Cn1nnc(-c2cccs2)n1)c1ccc(Cl)s1 | 77.8% (active)
NC(=O)c1ccnc(N2CCN(Cc3ccc(Cl)c(Cl)c3)CC2)c1 | 89.4% (active)
CCCc1ccc(S(=O)(=O)Nc2ccc(F)cc2C(=O)O)cc1 | -3.59%
O=C(N=C1N=C2C=CC(Br)=CN2Cc2ccccc21)c1ccccn1 | 10.5%
CCOC(=O)NCC(=O)N(Cc1ccc(C(F)(F)F)cc1)C1CC1 | -10.5%
Cn1nc(C(=O)NCC23CC4CC(CC(C4)C2)C3)ccc1=O | 77.1% (active)
CS(=O)(=O)N=C1C=C(S(=O)(=O)c2ccccc2)C(=O)c2ccccc21 | 30.9%
Cc1cc(=O)[nH]c(-n2nc(C)cc2NC(=O)c2ccc(-c3ccccc3)cc2)n1 | 100% (active)
C=CCNC(=S)Nc1ccc(Cl)c(Cl)c1 | 21.1%
Cc1ccn(CC(=O)N2CCC(C(=O)Nc3ccc(Oc4ccccc4F)cc3)CC2)n1 | 19.3%
CCOc1ccc2c(c1)C=C(C(=O)NCc1ccco1)CO2 | -9.65%
CS(=O)(=O)NCc1ccc(Oc2ccccc2F)c(F)c1 | 1.57%
NC(=S)N=Nc1ccc(NN=C(N)N)cc1 | 101% (active)
COc1cccc(-c2cc(C(=O)O)n3nc(-c4ccccc4)cc3n2)c1 | 104% (active)
COc1ccc2c(=O)c3c(=O)n(-c4ccccc4)c(C)nc3oc2c1 | 12.6%
